PHOSPHO1 block – blocks human PHOSPHO1 phosphatase activity. inhibition, % at 13.3 µM. Q8TCT1. AID 1565. recombinant PHOSPHO1, absorbance phosphatase assay. 290,000 tested, 1.1% active; in the data active = inhibition above about 60%
Target sequence (Q8TCT1 whole entry, looked up): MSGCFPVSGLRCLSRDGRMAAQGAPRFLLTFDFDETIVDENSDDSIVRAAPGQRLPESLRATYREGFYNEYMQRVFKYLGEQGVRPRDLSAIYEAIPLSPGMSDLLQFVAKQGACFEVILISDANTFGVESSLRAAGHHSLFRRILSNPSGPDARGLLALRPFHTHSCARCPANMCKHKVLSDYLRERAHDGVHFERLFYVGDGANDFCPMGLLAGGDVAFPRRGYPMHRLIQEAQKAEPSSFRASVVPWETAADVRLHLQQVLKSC
PABP1 MLLE inh – inhibitors of microRNA-mediated deadenylation, human PABP1 MLLE binding; AID 588489; 360,000 tested, 0.36% active; P11940; inhibition, % at 20 µM; GST-MLLE / FITC-PAM2 fluorescence polarization; in the data active = inhibition above about 35%, passing the limit was not always enough;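 also: plate controls were DMSO wells with GST-MLLE for no effect and wells lacking GST-MLLE protein for full effect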
CRFR2-BP antag – antagonists of CRF-binding protein/CRF-R2 receptor complex. inhibition, % at 11.8 µM. HEK293 CRF-R2/CRF-BP, CRF-induced calcium fluorescence. 350,000 tested, 0.59% active;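 active = inhibition of the ligand-induced calcium signal above about 50% at the single tested concentration, limit read from the data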
eIF4H FP inh – inhibitors of RNA binding by human eIF4H | eIF4H fluorescence polarization binding assay | AID 2012 | inhibition, % at 35 µM | 290,000 tested, 0.94% active;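 also: calls also rest on retests at 20 µM and on dose response follow-up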
PABP FP inh – blocks human PABP binding to poly(A) RNA; P11940; fluorescence polarization; inhibition, % at 35 µM; 290,000 tested, 1% active;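 also: calls also rest on retests at 20 µM and on dose response follow-up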
Numbers without * were called inactive; ? = inconclusive; · = no result given. Hits are enriched below; roughly 2.6% of the tested compounds scored in any of these assays. Unless noted, no rule for the calls is given here.

SMILES	PHOSPHO1 block	PABP1 MLLE inh	CRFR2-BP antag	eIF4H FP inh	PABP FP inh
CCCCNC(=O)C1(C)CCN1C(=O)c1cccc(OC(C)=O)c1C (stereo not drawn)	·	-5.0	·	·	·
CCOC(=O)/C(C#N)=C1/SC(CC)C(=O)N1c1ccc(Br)cc1 (stereo not drawn)	24.0	6.7	4.8	4.5	10.0
CCOC(=O)N(C)c1c(CC)nc2c(OCc3ccccc3OC)cccn12	·	11.6	·	·	·
CN(C(=O)c1ccc(NC(=O)Cc2ccc(NC(=O)C3CCCN(C(=O)C4CCC4)C3)cc2)cc1)C1CCCC1 (stereo not drawn)	·	-1.7	2.9	·	·
CCOC(=O)CSc1nc2ccc(N3CCOCC3)cc2c(=O)n1Cc1ccccc1	60.3*	-51.6	-15.5	9.0	26.3
CCCC(=O)N1CCCC1(C)C(=O)Nc1ccc(-n2cncn2)cc1 (stereo not drawn)	·	1.6	·	·	·
Cc1ccccc1-n1ncc2c(SCC(=O)NC3CCCC3)ncnc21	43.3	4.2	0.9	15.2	12.4
COC(=O)c1sc(N2C(=O)C(O)=C(C(=O)c3ccc(C)o3)C2c2cccs2)nc1C (stereo not drawn)	37.7	-34.4	1.9	-1.9	3.5
CSc1nc2ccc3nc(NC(=O)c4ccc(C)cc4)sc3c2s1	2.0	-0.6	2.1	-7.8	-5.5
C[C@H](CO)N1C[C@H](C)[C@H](CN(C)Cc2ccncc2)Oc2cc(-c3ccccc3F)ccc2S1(=O)=O	·	1.1	9.2	·	·
O=C1c2ccccc2C(=O)N1CCSc1n[nH]c(=S)s1	98.8*	-36.7	-25.0	-0.2	49.8
CC(=O)Oc1cccc2c1C(=O)c1c(OC(C)=O)cc(C(=O)O)cc1C2=O	25.5	33.6	-17.8	?	-4.0
Cc1ccc(-c2cnc(C(O)c3ccc(C)cc3)[nH]2)cc1 (stereo not drawn)	·	1.5	·	·	·
Cc1cc2cc(CNS(=O)(=O)c3ccccc3)ccc2n1C	9.8	37.3	-38.3	17.8	19.8
CN1/C(=C/c2cccc[n+]2C)Sc2ccccc21	34.0	-140.4	-14.5	-1.7	66.3*
COC(=O)c1cc(=O)c2c(ccc3oc(=O)ccc32)[nH]1	·	6.0	·	·	·
CCn1c(SCC(=O)N(Cc2ccccc2)C2CCS(=O)(=O)C2)nc2ccccc2c1=O (stereo not drawn)	62.7*	-59.8	-1.8	-4.4	10.2
COc1ccc(-c2ccc(C(=O)NCc3ccncc3)c3occc23)c(C)c1	·	2.4	·	·	·
COc1ccc(/C=N/n2c(=S)n(C)c3ccccc32)cc1OC	73.3*	-106.7	8.9	-7.1	-1.3
O=C(Cc1cccs1)N/N=C/C=C\c1ccco1	9.0	-6.5	8.8	102.6*	0.5*
Fc1cccc(Cc2c(-c3ccco3)nc3c(Cl)cc(C(F)(F)F)cn23)c1	·	-1.8	·	·	·
CC(=O)Nc1ncc(Cc2cccc(Cl)c2)s1	60.1*	3.6	-2.1	-7.4	-0.6
CCNC(=O)COC(=O)C1CCC(=O)N(c2ccc(OC)cc2)C1c1ccc(OC)cc1 (stereo not drawn)	4.1	-7.2	13.2	-4.8	-5.5
O=c1cc(-c2ccc(O)c(O)c2)oc2cc(O[C@@H]3O[C@H](CO)[C@@H](O)[C@H](O)[C@H]3O)cc(O)c12	·	-13.1	9.2	·	·
O=C(/C=C/[C@H]1O[C@@H](n2ccc(=O)[nH]c2=O)[C@H](O)[C@@H]1O)NCc1ccccc1	·	5.1	·	·	·
SMILES	PHOSPHO1 block	PABP1 MLLE inh	CRFR2-BP antag	eIF4H FP inh	PABP FP inh
COc1cc2c(cc1OC)CN(C(=O)CCN1C(=O)C3CCCCC3C1=O)CC2 (stereo not drawn)	44.8	5.0	-1.7	6.2*	74.6*
Cc1cc(C)cc(NC(=O)C2CCCN(c3nccc(C)n3)C2)c1 (stereo not drawn)	9.7	-8.0	54.4*	4.1	1.7
Cc1cccc(NC(=O)CSc2nnc(CSc3nc(C)cc(C)n3)o2)c1	-16.9	-6.8	1.7	-1.2	-0.8
N#CC1=C2SCN(Cc3ccco3)CN2C(=O)CC1c1c(F)cccc1Cl (stereo not drawn)	78.6*	-53.8	-0.2	5.0	19.5
CCN(CC(=O)NCc1ccc(Cl)cc1)CC(=O)Nc1ccc(C(N)=O)cc1	-5.3	0.8	1.1	0.4*	50.5
O=C(Nc1ccc(Cl)cc1)Nc1ccccc1C(=O)O	-12.5	-4.2	4.9	6.9	-1.0
COC(=O)C1=C(C(=O)OC)SC2(S1)C(C(=O)OC)=C(C(=O)OC)SC1=C2c2cc(C)ccc2NC1(C)C	97.9*	23.9	-23.7	-2.5	3.1
O=C(COC(=O)c1ccccc1C(=O)c1ccc(Cl)c([N+](=O)[O-])c1)NC1CC1	-46.5	-11.3	52.0*	-6.7	0.1
O=[N+]([O-])c1ccc(NNC(=S)Nc2ccccc2)cc1	85.7*	2.6	11.7	-2.0	16.3
CC(=O)C1CCC2C3C=CC4=CC(=O)CCC4(C)C3CCC12C (stereo not drawn)	·	5.5	·	·	·
CSCCc1nc(SCC(=O)Nc2nnc(C)s2)[nH]c1C	67.5*	9.2	13.2	-10.8	-6.8
O=C(CCCc1ccncc1)c1ccccc1	·	-9.1	5.7	·	·
COC/C=C/C1=CC2=CC(=O)C(C)(OC(=O)c3cnc4ccccc4n3)C(=O)C2=CN1c1ccc(CO)cc1 (stereo not drawn)	4.0	·	·	102.4*	78.5*
CC(C)c1ccc(NC(=O)C2Cc3c(-c4cccc(F)c4)ccnc3O2)cc1 (stereo not drawn)	·	0.2	·	·	·
CCCCCSc1nnc(-c2ccccc2NC(C)=O)c(=O)[nH]1	5.4	12.3	21.5	-1.4	1.9
O=C(NCc1ccccc1)NCc1cccs1	43.6	10.4	15.6	3.2	2.3
CCc1n[nH]c(=S)n1/N=C/c1ccc(N(C)c2ccccc2)cc1	45.6	-44.6	6.8	7.9	-14.0
CCNC(=O)OCCC12CC3CC(CC(C3)C1)C2	4.4	-4.8	-124.3	-11.6	89.0*
CCOc1ccc(N2CC(C(=O)Nc3ccc(OC)c(S(=O)(=O)N4CCCCC4)c3)CC2=O)cc1 (stereo not drawn)	8.2	-22.2	32.6	3.0	64.3*
Fc1ccc(Oc2ccnc(Cl)n2)c(Cl)c1	·	·	52.7*	·	·
C=CCSc1nnc(-c2ccccc2N=Cc2c(C)[nH]n(-c3ccccc3)c2=O)c(=O)[nH]1	68.6*	-10.8	0.6	-2.5	3.9
CC(=O)CC(=O)NC1CCc2ccccc21 (stereo not drawn)	·	-17.2	-12.8	·	·
CCOC(=O)c1sc2nc(C)n(CC(=O)NCC3CCCO3)c(=O)c2c1C (stereo not drawn)	-12.4	-3.9	58.0*	-6.1	-4.1
O=C(NC(=S)Nc1ccc(S(=O)(=O)N2CCCC2)cc1)C1CC1	12.0	14.4	-13.6	-8.4	63.4*
O=C1C(=Cc2cccs2)C(=O)c2ccccc21	3.2	6.2	54.7*	3.0	1.2
Cc1sc2ncnc(NCc3ccco3)c2c1C	0.6	-2.2	0.9	66.0*	44.9*
CCCCc1cc(=O)oc2cc(C)c(CN3CCCC3)c(O)c12	20.7	-38.1	-28.7	60.0*	61.5*
C=CCOC(=O)C1=C(C)NC(SCC(N)=O)=C(C#N)C1c1cccs1 (stereo not drawn)	15.8	-1.5	36.9	4.2	10.2

High-throughput results from PubChem.
